Hit rate of the full screen: of about 39,000 compounds, about 3,300 (8.5%) were called active. The list comes from a sample in which actives are over-represented; it also holds similar structures and randomly drawn compounds.
The compounds below were run on HepG2 (assay: cytotoxicity call (relative viability < 0.9)). Details: 10 µM.
`Cc1cc(-c2cc(OC(=O)c3ccccc3)ccc2Cl)cc2nnc(Nc3ccc(OCCN4CCCC4)cc3)nc12` was tested, and the cytotoxicity call was “inactive”.
With `COc1ccc(NC(=O)Nc2ccc3c(c2)C(=O)N([C@@H](C)CO)C[C@@H](C)[C@H](CN(C)C(=O)Nc2cccc4ccccc24)O3)cc1` the cytotoxicity call was “inactive”.
In the case of `C[C@H]1CN([C@@H](C)CO)C(=O)c2cc(-c3cccc(C(=O)N(C)C)c3)cnc2O[C@H]1CN(C)C(=O)Cc1ccccn1`, the cytotoxicity call is reported as “inactive”.
In the case of `N#CCC(=O)NCc1ccccn1`, the cytotoxicity call is reported as “inactive”.
`C[C@@H]1CN([C@H](C)CO)C(=O)c2cc(NC(=O)Nc3ccc(C(F)(F)F)cc3)ccc2O[C@H]1CN(C)C(=O)Nc1ccc(F)cc1` was tested, and the cytotoxicity call was “inactive”.
For `Cc1ccc(S(=O)(=O)Nc2ccc3c(c2)C(=O)N([C@H](C)CO)C[C@H](C)[C@H](CN(C)Cc2ccc(C(F)(F)F)cc2)O3)cc1`, the cytotoxicity call was “active”.
With `CN1C(=O)c2cc(NC(=O)c3ccc(C(F)(F)F)cc3)ccc2OC[C@@H]2O[C@@H](CC(=O)NC3Cc4ccccc4C3)CC[C@@H]21` the cytotoxicity call was “active”.
With `C[C@@H]1CN([C@H](C)CO)C(=O)c2cccc(NC(=O)NC3CCCCC3)c2O[C@H]1CN(C)Cc1ccc(-c2ccccc2)cc1` the cytotoxicity call was “inactive”.
`Cc1ccc(S(=O)(=O)Nc2ccc3c(c2)C(=O)N([C@H](C)CO)C[C@@H](C)[C@H](CN(C)C(=O)NC2CCCCC2)OCCCC[C@@H](C)O3)cc1` was tested, and the cytotoxicity call was “inactive”.
With `CCOC(=O)C(C)(C)Oc1ccc(Cl)cc1` the cytotoxicity call was “inactive”.
In the case of `COc1ccccc1C(=O)Nc1ccc2c(c1)C(=O)N(C)[C@@H]1CC[C@@H](CC(=O)NCc3ccc(Cl)c(Cl)c3)O[C@H]1CO2`, the cytotoxicity call is reported as “inactive”.
In the case of `C[C@@H]1CN([C@@H](C)CO)C(=O)c2cc(NC(=O)Nc3ccc(C(F)(F)F)cc3)ccc2O[C@@H](C)CCCCO[C@@H]1CN(C)Cc1ccc(C(F)(F)F)cc1`, the cytotoxicity call is reported as “inactive”.
With `CS(=O)(=O)Nc1ccc2c(c1)[C@@H]1C[C@@H](CC(=O)NCc3ccc(-c4ccccc4)cc3)O[C@@H](CO)[C@@H]1O2` the cytotoxicity call was “inactive”.
For `C[C@@H]1CN([C@@H](C)CO)C(=O)c2cc(NC(=O)CCC(F)(F)F)ccc2O[C@@H]1CN(C)Cc1ccc(-c2ccccc2)cc1`, the cytotoxicity call was “inactive”.
In the case of `C[C@@H]1CCCCO[C@@H](CN(C)C(=O)c2ccncc2)[C@H](C)CN([C@H](C)CO)C(=O)c2cc(NS(=O)(=O)c3cn(C)cn3)ccc2O1`, the cytotoxicity call is reported as “inactive”.
With `C[C@H](CO)N1C[C@H](C)[C@H](CN(C)Cc2ccc(C(F)(F)F)cc2)Oc2c(NC(=O)Nc3cccc4ccccc34)cccc2C1=O` the cytotoxicity call was “inactive”.
In the case of `C[C@H]1CN([C@@H](C)CO)C(=O)c2cc(NC(=O)Cn3cnnn3)ccc2O[C@H]1CN(C)S(C)(=O)=O`, the cytotoxicity call is reported as “inactive”.
For `C[C@H]1CN([C@@H](C)CO)C(=O)Cc2cc(NC(=O)Nc3cccc(C(F)(F)F)c3)ccc2O[C@H]1CN(C)S(=O)(=O)c1ccc(Oc2ccccc2)cc1`, the cytotoxicity call was “active”.
In the case of `C[C@@H]1CCCCO[C@@H](CN(C)S(=O)(=O)c2cccs2)[C@H](C)CN([C@@H](C)CO)C(=O)c2cc(NC(=O)C3CCCCC3)ccc2O1`, the cytotoxicity call is reported as “inactive”.
`C[C@H]1CN([C@@H](C)CO)C(=O)Cc2cc(NS(=O)(=O)c3cccs3)ccc2O[C@@H]1CN(C)Cc1ccc(Cl)c(Cl)c1` was tested, and the cytotoxicity call was “inactive”.
For `C[C@H](CO)N1C[C@H](C)[C@H](CN(C)S(=O)(=O)c2ccc(Cl)cc2)OCCCC[C@H](C)Oc2ccc(NS(=O)(=O)c3ccc(F)cc3)cc2C1=O`, the cytotoxicity call was “active”.
`C[C@@H]1CN([C@@H](C)CO)C(=O)c2cc(NC(=O)CCCCCC(=O)Nc3ccccc3N)ccc2O[C@@H](C)CCCCO[C@@H]1CN(C)S(=O)(=O)c1ccc(Cl)cc1` was tested, and the cytotoxicity call was “inactive”.
With `O=C1OCCN1N=Cc1ccc([N+](=O)[O-])o1` the cytotoxicity call was “active”.
In the case of `O=C(C[C@H]1C=C[C@H](NC(=O)Cc2ccccn2)[C@@H](CO)O1)NCCc1ccncc1`, the cytotoxicity call is reported as “inactive”.
`COc1ccc2c3c([nH]c2c1)[C@@H](CO)N(C[C@]13CCN(CC1)C(=O)Nc1cccc(c1)F)C(=O)c1ccccc1` was tested, and the cytotoxicity call was “inactive”.
In the case of `C[C@H]1CN([C@@H](C)CO)C(=O)Cc2cc(NC(=O)NC3CCCCC3)ccc2O[C@H]1CN(C)Cc1ccc(C(F)(F)F)cc1`, the cytotoxicity call is reported as “active”.
`C[C@H]1CN([C@@H](C)CO)C(=O)c2cccc(NC(=O)Nc3ccc(F)cc3)c2O[C@@H]1CN(C)C(=O)Nc1ccc(C(F)(F)F)cc1` was tested, and the cytotoxicity call was “inactive”.
`Cc1cccc2c1OCC[C@@H](N)C2=O` was tested, and the cytotoxicity call was “inactive”.
For `C[C@H](CO)N1C[C@H](C)[C@H](CN(C)Cc2ccc(C(=O)Nc3ccccc3N)cc2)Oc2ccc(NC(=O)Nc3cccc4ccccc34)cc2C1=O`, the cytotoxicity call was “active”.
`C[C@H](CO)N1C[C@H](C)[C@H](CN(C)Cc2ccc(Cl)c(Cl)c2)Oc2ccc(NC(=O)NC3CCCCC3)cc2CC1=O` was tested, and the cytotoxicity call was “inactive”.
In the case of `C[C@@H]1CN([C@H](C)CO)C(=O)c2cc(NC(=O)Nc3cccc4ccccc34)ccc2O[C@@H](C)CCCCO[C@H]1CN(C)C(=O)NC1CCCCC1`, the cytotoxicity call is reported as “active”.
With `CC(C)CNc1nc(=O)cn[nH]1` the cytotoxicity call was “active”.
`CCOC(=O)[C@@H](N)Cc1ccc(O)c(O)c1` was tested, and the cytotoxicity call was “inactive”.
With `O=C(CN1CCOCC1)N[C@@H]1CC[C@H](CCn2cc(C3CCCC3)nn2)O[C@@H]1CO` the cytotoxicity call was “inactive”.
`O=C(Cc1ccccn1)NCC[C@H]1CC[C@@H](NC(=O)CN2CCOCC2)[C@H](CO)O1` was tested, and the cytotoxicity call was “inactive”.
In the case of `C[C@H]1CCCCO[C@@H](CN(C)S(=O)(=O)c2ccc(Cl)cc2)[C@@H](C)CN([C@@H](C)CO)C(=O)c2cc(NC(=O)NC3CCCCC3)ccc2O1`, the cytotoxicity call is reported as “active”.
In the case of `CCCCCCCCCCCCCCCC(=O)CCO`, the cytotoxicity call is reported as “inactive”.
In the case of `Cc1c2oc3c(C)ccc(C(=O)N[C@@H]4C(=O)N[C@@H](C(C)C)C(=O)N5CCC[C@H]5C(=O)N(C)CC(=O)N(C)[C@@H](C(C)C)C(=O)O[C@@H]4C)c3nc-2c(C(=O)N[C@@H]2C(=O)N[C@@H](C(C)C)C(=O)N3CCC[C@H]3C(=O)N(C)CC(=O)N(C)[C@@H](C(C)C)C(=O)O[C@@H]2C)c(N)c1=O`, the cytotoxicity call is reported as “active”.
For `C[C@@H]1CN([C@@H](C)CO)C(=O)c2c(c3ccccc3n2C)-c2ccccc2CO[C@H]1CN(C)Cc1ccc(Oc2ccccc2)cc1`, the cytotoxicity call was “inactive”.
`COc1ccc(NC(=O)Nc2ccc3c(c2)C(=O)N([C@H](C)CO)C[C@H](C)[C@@H](CN(C)Cc2ccc(Cl)c(Cl)c2)OCCCC[C@@H](C)O3)cc1` was tested, and the cytotoxicity call was “inactive”.
With `CC(C)NC(=O)NCC[C@H]1CC[C@H](NC(=O)CN(C)C)[C@H](CO)O1` the cytotoxicity call was “inactive”.
In the case of `C[C@@H]1CCCCO[C@@H](CN(C)S(=O)(=O)c2cccs2)[C@@H](C)CN([C@@H](C)CO)C(=O)c2cc(NC(=O)Cc3ccccc3)ccc2O1`, the cytotoxicity call is reported as “inactive”.
`C[C@@H]1CN([C@@H](C)CO)S(=O)(=O)c2ccc(-c3ccc(F)cc3)cc2O[C@H]1CN(C)S(C)(=O)=O` was tested, and the cytotoxicity call was “inactive”.
For `COCC#Cc1ccc2c(c1)O[C@@H](CN(C)C(=O)Nc1ccccc1F)[C@@H](C)CN([C@@H](C)CO)S2(=O)=O`, the cytotoxicity call was “inactive”.
For `C[C@H](CO)N1C[C@H](C)[C@H](CN(C)S(=O)(=O)c2cn(C)cn2)Oc2ncc(C#Cc3ccccc3)cc2C1=O`, the cytotoxicity call was “inactive”.
In the case of `CN1CCN(C(=O)[C@H]2[C@H](CO)[C@H]3Cn4c(cccc4=O)[C@@H]2N3S(=O)(=O)c2ccccc2F)CC1`, the cytotoxicity call is reported as “inactive”.
With `CON=C(C(=O)NC1C(=O)N2C(C(=O)O)=C(C[N+]3(C)CCCC3)CSC12)c1csc(N)n1.[Cl-]` (stereo unspecified) the cytotoxicity call was “inactive”.
For `COc1ccc(S(=O)(=O)N(C)C[C@H]2Oc3ccc(NC(=O)NC(C)C)cc3C(=O)N([C@@H](C)CO)C[C@@H]2C)cc1`, the cytotoxicity call was “inactive”.
For `C[C@@H]1CN([C@H](C)CO)C(=O)c2cc(-c3cccnc3)cnc2O[C@H]1CN(C)Cc1ccc(Oc2ccccc2)cc1`, the cytotoxicity call was “inactive”.
For `CCO[C@H]1OC(C(=O)N2CCN(Cc3ccccc3)CC2)=C[C@@H](c2cn(C(C)=O)c3ccccc23)[C@@H]1CCCOC(=O)NCCCCCC(=O)NO`, the cytotoxicity call was “inactive”.
For `COc1ccc(S(=O)(=O)N(C)C[C@H]2OCc3cn(nn3)CCCC(=O)N([C@H](C)CO)C[C@H]2C)cc1`, the cytotoxicity call was “inactive”.
For `C[C@H]1CN([C@@H](C)CO)S(=O)(=O)c2ccc(-c3ccc(C(=O)N(C)C)cc3)cc2O[C@@H]1CN(C)C(=O)Cc1ccccn1`, the cytotoxicity call was “inactive”.
`C[C@H]1CN([C@@H](C)CO)C(=O)Cc2cc(NC(=O)Cc3ccccc3)ccc2O[C@H]1CN(C)S(C)(=O)=O` was tested, and the cytotoxicity call was “inactive”.
`Nc1cnn([C@H]2O[C@@H](COC(=O)c3ccccc3)[C@@H](O)[C@@H]2O)c(=O)n1` was tested, and the cytotoxicity call was “inactive”.
With `C[C@@H](O)C#Cc1ccc2c(c1)O[C@@H](CN(C)C(=O)c1ccncc1)[C@@H](C)CN([C@@H](C)CO)S2(=O)=O` the cytotoxicity call was “inactive”.
`COc1ccc(NC(=O)Nc2ccc3c(c2)C(=O)N([C@@H](C)CO)C[C@H](C)[C@H](CN(C)Cc2ccc(Oc4ccccc4)cc2)O3)cc1` was tested, and the cytotoxicity call was “inactive”.
In the case of `COc1cccc(NC(=O)N2C[C@@H](O)COC[C@@H]3O[C@H](CC(=O)NCCCN4CCOCC4)CC[C@H]32)c1`, the cytotoxicity call is reported as “inactive”.
With `CN1C(=O)c2cc(NC(=O)c3ccc(C(F)(F)F)cc3)ccc2OC[C@@H]2O[C@H](CC(=O)NC3Cc4ccccc4C3)CC[C@@H]21` the cytotoxicity call was “inactive”.
With `CCOC(=O)/C=C(C)/C=C/C=C(C)/C=C/c1c(C)cc(OC)c(C)c1C` the cytotoxicity call was “inactive”.
For `O=C(NC1CCCCCCC1)c1ccccc1-c1ccccc1`, the cytotoxicity call was “inactive”.
For `C[C@@H]1CCCCO[C@@H](CN(C)Cc2ccncc2)[C@@H](C)CN([C@H](C)CO)C(=O)c2cc(NC(=O)C3CCCCC3)ccc2O1`, the cytotoxicity call was “inactive”.
In the case of `CN(C)CC(=O)N[C@H]1CC[C@H](CCNC(=O)C2CCC2)O[C@H]1CO`, the cytotoxicity call is reported as “inactive”.
With `OC[C@H]1CC[C@@H]2O[C@H](CCc3ccc(C#Cc4ccccc4)cc3)[C@H](n3cc(-c4ccccc4)nn3)C[C@@H]2O1` the cytotoxicity call was “inactive”.
For `C[C@@H]1CN([C@H](C)CO)C(=O)c2cc(NS(=O)(=O)c3ccccc3)ccc2O[C@H]1CN(C)C(=O)Nc1cccc2ccccc12`, the cytotoxicity call was “inactive”.
`C[C@H]1CN([C@@H](C)CO)C(=O)c2cc(NC(=O)C3CCCCC3)ccc2O[C@@H]1CN(C)Cc1ccc(-c2ccccc2)cc1` was tested, and the cytotoxicity call was “inactive”.
For `C[C@@H]1CN([C@@H](C)CO)C(=O)c2cc(NC(=O)Nc3ccc(C(F)(F)F)cc3)ccc2O[C@@H](C)CCCCO[C@@H]1CN(C)S(=O)(=O)c1ccccc1`, the cytotoxicity call was “inactive”.
For `C[C@@H]1CN([C@H](C)CO)C(=O)c2cc(NS(=O)(=O)c3ccc(Cl)cc3)ccc2O[C@@H](C)CCCCO[C@H]1CN(C)S(=O)(=O)c1ccccc1`, the cytotoxicity call was “active”.
For `COc1ccc(NC(=O)Nc2ccc3c(c2)C(=O)N([C@@H](C)CO)C[C@@H](C)[C@@H](CN(C)CC2CCCCC2)OCCCC[C@@H](C)O3)cc1`, the cytotoxicity call was “active”.
In the case of `C[C@@H]1CN([C@H](C)CO)C(=O)c2cccc(NC(=O)c3ccncc3)c2O[C@H]1CN(C)Cc1ccc(C(=O)O)cc1`, the cytotoxicity call is reported as “inactive”.
For `COc1ccc(NC(=O)Nc2ccc3c(c2)C(=O)N([C@@H](C)CO)C[C@H](C)[C@@H](CN(C)Cc2ccc(C(F)(F)F)cc2)OCCCC[C@@H](C)O3)cc1`, the cytotoxicity call was “active”.
In the case of `Nc1nnc(N)c2ccccc12`, the cytotoxicity call is reported as “inactive”.
With `CN(Cc1cnc2nc(N)nc(N)c2n1)c1ccc(C(=O)NC(CCC(=O)O)C(=O)O)cc1.O` (stereo unspecified) the cytotoxicity call was “active”.
For `O=C(CCCCC(=O)N/N=C/[C@H](O)[C@@H](O)[C@H](O)CO)NO`, the cytotoxicity call was “inactive”.
In the case of `C[C@@H]1CCCCO[C@H](CN(C)Cc2ccc(C(=O)O)cc2)[C@H](C)CN([C@H](C)CO)C(=O)c2cc(NS(=O)(=O)c3ccc(Cl)cc3)ccc2O1`, the cytotoxicity call is reported as “inactive”.
In the case of `O=C1CCNc2cc3ccccc3cc21`, the cytotoxicity call is reported as “active”.
For `Cc1ccc(S(=O)(=O)Nc2ccc3c(c2)C(=O)N([C@@H](C)CO)C[C@H](C)[C@H](CN(C)C(=O)Nc2cccc4ccccc24)OCCCC[C@@H](C)O3)cc1`, the cytotoxicity call was “inactive”.

Source: the antibiotic and cytotoxicity screens of Wong et al. (2023)
